Laboratory results reported in the supplement of paper PMC6555819.

What was measured:
Assay in all cases: PBM binding z-score (relative to random genomic background probes); higher = stronger binding; sequences stand for … in GC…GCGATTGACAGCGTAGAATGAAGG
[1] = tested on: FXR:RXRa (NR concentration 270 nM, RXRa partner concentration 90 nM)
Method in brief: (§1)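 For binding z-scores, the reference was random background probes on custom Agilent 4×180K protein-binding microarrays. These arrays were incubated 1 h with ligand-free nuclear receptor dimers in PBS pH 7.4, 2% milk, 0.02% Triton X-100, 1 mM DTT, 0.2 mg/mL BSA and 0.4 mg/ml salmon testes DNA. Fluorescence was scanned after antibody detection of each partner (one per run) and regression-normalized.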

[2] = tested on: LXRa:RXRa (NR concentration 270 nM, RXRa partner concentration 90 nM)
Method in brief: as §1

[3] = tested on: LXRa homodimer (NR concentration 270 nM)
Method in brief: as §1

[4] = tested on: LXRb:RXRa (NR concentration 270 nM, RXRa partner concentration 90 nM)
Method in brief: as §1

[5] = tested on: LXRb homodimer (NR concentration 270 nM)
Method in brief: as §1

[6] = tested on: PPARa:RXRa (NR concentration 270 nM, RXRa partner concentration 90 nM)
Method in brief: as §1

[7] = tested on: PPARg:RXRa (NR concentration 180 nM, RXRa partner concentration 90 nM)
Method in brief: as §1

[8] = tested on: PPARg:RXRa 270nM:90nM, anti-RXR (NR concentration 270 nM, RXRa partner concentration 90 nM)
Method in brief: as §1

[9] = tested on: PPARg:RXRa 30nM:10nM, anti-RXR (NR concentration 30 nM, RXRa partner concentration 10 nM)
Method in brief: as §1

[10] = tested on: PPARg:RXRa 90nM:30nM, anti-RXR (NR concentration 90 nM, RXRa partner concentration 30 nM)
Method in brief: as §1

Sequence | PBM binding z-score [1] | PBM binding z-score [2] | PBM binding z-score [3] | PBM binding z-score [4] | PBM binding z-score [5] | PBM binding z-score [6] | PBM binding z-score [7] | PBM binding z-score [8] | PBM binding z-score [9] | PBM binding z-score [10]
TCTAGTTGCTCAAAGGTCACACACTCGAAATGCG | 5.09 | 5.26 | 3.7 | 5.39 | 1.49 | 5.88 | 6.32 | 6.78 | 6.1 | 6.91
ATATGTAGGTTAAGGGTCATTAAGGTTGGTTCGC | 5.05 | 4.87 | 2.72 | 4.3 | 0.865 | 6.59 | 11.6 | 9.59 | 10.3 | 10.7
CGAACGAGGGCATGAGTAGATAGCAAATGCCGAT | 0.0959 | 0.081 | -0.748 | -0.189 | -1.08 | 0.99 | 1.4 | 0.988 | 0.168 | 0.198
ATACCAAGGTGATCGTTAGGTCGTTGATACTAAC | 1.05 | 0.551 | 0.24 | 0.374 | -0.0967 | 0.452 | 0.242 | 0.192 | -0.144 | -0.131
CGTCCAAGGTCAAGGTCAGCGAAAGAGACTCGAA | 7.53 | 5.5 | 1.11 | 4.65 | 0.78 | 5.89 | 6.76 | 6.42 | 3.23 | 5.28
TGAATGAGGTTAAAGATCAGGGGACGTGGCGTCG | 3.07 | 2.68 | -0.153 | 1.66 | 1.09 | 4.35 | 5.2 | 6.37 | 5.28 | 6.61
TCATATAGGTAATACAGGTGAAAATCGGCATCTA | 1.35 | 1.37 | 0.422 | 1.27 | 0.421 | 2 | 1.78 | 2.58 | 4.1 | 3.43
GCTATTAGTTGAAAGGGCATCCGAATGATTCTCG | 0.204 | 0.581 | 0.00348 | 0.69 | 0.0114 | 2.22 | 2.35 | 4.39 | 2.34 | 3.96
GCTAGCAGGCCACTTGGGTCACTCAATGACGGGC | 0.0158 | -0.115 | -0.748 | 0.0102 | -0.778 | 0.888 | 0.483 | 0.199 | -0.326 | -0.355
GCTTACGGGTCAAAGGTTATAGGATGAATAGAAT | 7.58 | 5.53 | 0.854 | 5.77 | 0.455 | 6.89 | 11.4 | 9.24 | 10 | 10.9
TCTATTAGTTGATTAGGGCAACAGAAACAGCGGA | 0.997 | 0.779 | 0.0498 | 0.646 | 0.947 | 1.01 | 0.317 | 1.96 | 3.53 | 2.85
GCGACTGCGGCATCAGCAGGTTACCATAACTTAA | -0.558 | -0.742 | 0.0285 | -0.388 | -1.12 | -0.34 | -0.014 | -0.695 | -0.628 | -0.649
GCTCGGAGGACAAGTTCAGAGCTTTGTCCGTAGA | 0.263 | 0.115 | -0.227 | 0.0203 | -0.625 | 0.311 | -0.94 | -0.31 | -1.15 | -0.738
ATCTCTAGGTAATCAAGTTCAGTGAATGCCGAAC | 0.473 | 1.01 | 1.61 | 0.658 | 0.711 | 1.01 | 0.317 | 1.19 | 0.611 | 1.19
GCTGCTAGGTCAACTGATGGTCAGGTAAAGCTCG | 4.16 | 2.9 | 0.318 | 2.37 | 0.0406 | 3.7 | 2.95 | 3.33 | 0.765 | 1.9
CGAACTAGGTCAGAACAGGACAGTGAGGGATGAT | 1.59 | 0.807 | -0.0765 | 0.315 | -0.376 | 2.96 | 5.04 | 4.45 | 1.74 | 3.43
TCTAGGTGGTCACGGAGGTCACACACGACGGGTA | 3.81 | 3.68 | 2.06 | 3.28 | 0.0895 | 4.01 | 3.58 | 4.2 | 3.06 | 3.96
CCTAGCAGGCCAGGGTAACTCAAGCATTTCGCTT | -0.463 | -0.678 | -0.559 | -0.682 | -1.09 | 0.0169 | -0.112 | -0.182 | -1.01 | -0.605
CCTACTGGGCCATCATGTCATTGATATCAACGTT | -0.0902 | -0.142 | -0.139 | 0.0528 | -0.132 | 0.932 | 1.49 | 2.01 | 0.718 | 1.35
TGAATGAGGTTAAAGACCAGGGAACGTGGCGTCG | 2.78 | 2.16 | -0.15 | 1.26 | 0.1 | 3.51 | 3.08 | 4.46 | 2.42 | 4.02
ATCTCTCGGTAAAGTTCAGTGAAAGATCGATAGA | 1.03 | 1.46 | 1.39 | 1.3 | 1.34 | 1.6 | 1.08 | 2.68 | 1.12 | 2.32
TCGAGTTGGTCAAAGGTCACACACTCGAAATGCG | 5.98 | 5.57 | 3.08 | 5.33 | 0.74 | 6.37 | 10.4 | 9.4 | 8.64 | 11.3
TGTGCTAGGTCAACGATGGTCAGCTAATCTGCTA | 3.38 | 2.67 | -0.0277 | 1.54 | 0.116 | 3.1 | 2.68 | 2.4 | 0.195 | 1.68
